Test results from PubChem BioAssay (NCATS).
Where “and” joins values, the source holds several entries; their conditions need not be identical. Identical values can stand only once. Records with an inconclusive call do not appear. Where a call stands in place of a potency, no number is given. More than one record can exist for a structure, and the calls need not agree. Calls of active or inactive are those of the source. Unless noted, the call rests on the fitted dose curve; in most records, active means well fitted curve in the direction sought with a large enough effect; inconclusive means small, poorly fitted or top-dose-only effect, or another doubt; inactive means no such curve, though single readings can be large; an effect the other way counts as inactive or inconclusive.

What was measured:
[1] = molecular target: Thyrotropin-releasing hormone receptor (Homo sapiens) (UniProt P34981); assay: qHTS for Small Molecule Agonists and Allosteric Enhancers of Human TRH Receptor: Validation Screen for Agonists (AID 493127;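 active means calcium activation more than 3 SD above the typical response in the agonist read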;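 further: intracellular calcium rise by fluo-8 fluorescence before TRH EC20 addition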); conditions: TRH receptor agonist cell assay; at 2 µM; stronger effect = higher value
Summary of the method: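 Compounds are added by online pintool to dye-loaded TRHR cells while fluorescence is recorded every second. A rise in calcium signal during the agonist read marks activation; a later 10 nM TRH addition (EC20) serves the separate enhancer mode.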

[2] = Nrf2 qHTS screen for inhibitors: Validation (AID 493153; active means well fitted inhibition curve with a large enough effect in the main read-out, with a control signal flat, not every such curve was filed as active; further: potency means the concentration at half of the fitted maximal effect); conditions: A549 ARE-Fluc reporter, 18-24 h; Potency: luciferase luminescence; viability change: measured here: cytotoxicity max response; luciferase luminescence, at 46.1 µM (top of the series)
Summary of the method: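 A549 ARE_Fluc, 5% FBS OPTI-MEM; cpd titration, 18-24 h, 37°C/5% CO2. Read 1: CellTiter-Fluor (Ex 405/Em 525), cytotox. Read 2: luciferase lum, Nrf2 activity.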

[3] = qHTS for Inhibitors of Cell Surface uPA Generation: Validation Assay (AID 493164); conditions: mouse cells, plasminogen activation; series mostly up to 38.3 µM;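 further: RAW 264.7 macrophage cells exposed to compound for 18 h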
Summary of the method: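 ATP-Lite luminescence read-out: ATP remains high when uPA activity-dependent LF translocation into the cytoplasm is blocked. RAW 264.7 cells, 18 h compound exposure at 37 C; 7-point titration, 2.45 nM to 38.3 uM final.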

[4] = Validation screen for small molecules that induce DNA re-replication in SW480 colon adenocarcinoma cells (AID 504364); conditions: DNA re-replication phenotype (high-content imaging); series mostly up to 46.1 µM
Summary of the method: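 Image-based qHTS: compounds were incubated with SW480 cells for 48 hr, nuclei stained with Hoechst, and per-nucleus fluorescence intensity scanned to flag cells with excess DNA content.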

[5] = molecular target: Peptidyl-prolyl cis-trans isomerase NIMA-interacting 1 (Homo sapiens) (UniProt Q13526); assay: qHTS Validation Assay to Find Inhibitors of Pin1 (AID 504536; active means well fitted inhibition curve with a large enough effect in the polarisation, with a control signal flat, not every such curve was filed as active; the % refers to the polarisation); conditions: Pin1 fluorescence polarization peptide binding assay; series mostly up to 57.5 µM
Summary of the method: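 Fluorescence polarization competition: compounds (titration) displace HiFluor-488-labeled Pin1-1b peptide from Pin1 (0.3 uM final) in pH 7.5 HEPES buffer with DTT, 10 min at room temperature; %Activity normalized to no-enzyme wells, curves fitted.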

[6] = molecular target: Phosphoglycerate kinase, glycosomal (Trypanosoma brucei brucei) (UniProt P07378); assay: qHTS Validation Assay to Find Inhibitors of Phosphoglycerate Kinase (AID 504547); conditions: enzymatic PGK inhibition, coupled luminescence read-out; series mostly up to 57.5 µM
Summary of the method: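 Compounds are pinned into the substrate/PGK mixture, and GAPDH (100nM final) is added to start the reaction by producing 1,3-BPG. After 60 minutes at room temperature, Kinase-Glo Plus is added and luminescence is measured 10 minutes later.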

[7] = molecular target: phosphoglycerate mutase (Leishmania major) (UniProt Q4Q090); assay: qHTS Validation Assay to Find Inhibitors of Phosphoglycerate Mutase (AID 504548); conditions: biochemical enzyme activity; series mostly up to 57.5 µM;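 further: end-point luminescence from Kinase-GloPlus after the PGAM reaction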
Summary of the method: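 L. major PGAM (1.25nM final) was added to substrate buffer and pinned compound, incubated 45 minutes at room temperature, then Kinase-GloPlus added; luminescence read after 10 minutes. Buffer: 100 mM TEA pH 7.6, 5 mM MgCl2, 0.01% Tween-20.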

[8] = Inducers of the Endoplasmic Reticulum Stress Response (ERSR) in human glioma: Validation (AID 504836); conditions: human glioma cells, ER stress response reporter; series mostly up to 38.3 µM
Summary of the method: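 Stably transfected U87-MG glioma cells carrying a GRP78-based luciferase sensor; 16 h compound incubation. Luminescence end-point read 10 min after Bright-Glo addition at room temperature.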

[9] = molecular target: Ubiquitin carboxyl-terminal hydrolase 1 (Homo sapiens) (UniProt O94782); assay: Inhibitors of USP1/UAF1: Pilot qHTS (AID 504865); conditions: purified USP1/UAF1, Ub-rhodamine cleavage fluorescence; series mostly up to 114 µM; further: nearly all actives have a fitted effect of over 35% in size; further: potency means the concentration at half of the fitted maximal effect
Summary of the method: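 USP1/UAF1 complex at 1 nM preincubated 15 min at room temperature with compound, then Ub-Rho substrate added at 150 nM final. Fluorescence (480/540 nm) read kinetically in 50 mM HEPES pH 7.8, 0.5 mM EDTA, 1 mM TCEP, 0.1 mg/ml BSA, 0.01% Tween-20.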

[10] = qHTS for Inhibitors of ATXN expression: Validation of Cytotoxic Assay (AID 588349); conditions: cytotoxicity counter-screen for ATXN expression inhibitors, cell viability; series mostly up to 57.1 µM
Summary of the method: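 Titrated compounds are added to cultured HEK293 cells, which are then held at 37 degrees C for 72 hr; loss of intracellular ATP, measured with CellTiter Glo, indicates toxicity.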

[11] = molecular target: Estrogen receptor (Homo sapiens) (UniProt P03372); assay: qHTS assay for small molecule agonists of estrogen receptor alpha signaling (AID 588514; calls by dose curve; further: nearly all actives have a fitted effect of over 70% in size); conditions: ER-alpha-UAS-bla HEK293, beta-lactamase ratio, 18 h; series mostly up to 76.8 µM
Summary of the method: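 Efficacy is expressed against 20 nM 17-beta-estradiol (100%) and DMSO basal (0%); EC50 from Hill equation. Assay: beta-lactamase reporter in ER-alpha-UAS-bla HEK 293 cells, 18 h compound incubation, CCF4 detection.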

[12] = molecular target: Bile acid receptor (Homo sapiens) (UniProt Q96RI1); assay: qHTS assay for small molecule agonists of farnesoid X receptor signaling (AID 588527; calls by dose curve); conditions: HEK293T FXR-UAS-bla, beta-lactamase ratio, 16 h; stronger effect = higher value
Summary of the method: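 Agonist-mode beta-lactamase reporter in GeneBLAzer FXR-UAS-bla HEK293T cells, titration up to 92 uM, 16 h exposure at 37 C, CCF4 fluorescence. Response scaled to DMSO (0%) and 100 uM chenodeoxycholic acid (100%), then Hill-fitted for EC50 and efficacy.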

[13] = molecular target: DNA dC->dU-editing enzyme APOBEC-3G (Homo sapiens) (UniProt Q9HC16); assay: qHTS for inhibitors of Vif-A3G interactions: Validation (AID 588379); conditions: Vif-A3G protein interaction assay; series mostly up to 46.1 µM
Summary of the method: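 Yellow fluorescence (Ex 488, Em 500-530) of Vif-coexpressing HeLa A3G-eYFP cells, scanned by Acumen cytometer, reports blocked A3G degradation. Cells plated at 700/well overnight at 37 deg C before compound addition, then a further overnight compound incubation at 37 deg C.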

[14] = molecular target: Estrogen receptor (Homo sapiens) (UniProt P03372); assay: qHTS assay for small molecule antagonists of estrogen receptor alpha signaling (AID 588513; active means well fitted curve in the direction sought with a large enough effect in the signal ratio, with a control signal flat, not every such curve was filed as active; the % refers to the signal ratio); conditions: ER-alpha-UAS-bla HEK293, beta-lactamase ratio, antagonist mode; series mostly up to 76.9 µM
Summary of the method: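 ER-alpha-UAS-bla GripTite HEK 293 cells in 2% charcoal/dextran-treated FBS medium; compounds titrated (1:2, duplicate), then stimulated with 0.5 nM 17-beta-estradiol for 18 h at 37C. CCF4 beta-lactamase fluorescence; Hill-fit IC50 and efficacy.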

[15] = molecular target: Androgen receptor (Homo sapiens) (UniProt P10275); assay: qHTS assay for small molecule agonists of androgen receptor signaling (AID 588515; active means well fitted curve in the direction sought with a large enough effect in the signal ratio, with a control signal flat; the % refers to the signal ratio); conditions: AR-UAS-bla HEK293, beta-lactamase ratio, agonist 16 h; stronger effect = higher value
Summary of the method: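 Stimulation of an AR-responsive β-lactamase reporter in GripTite HEK293 cells was measured after 16 h compound exposure at 37 °C, via CCF4 fluorescence after 2 h RT. EC50 from Hill fits, normalized to R1881 at 30 nM.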

[16] = molecular target: Androgen receptor (Homo sapiens) (UniProt P10275); assay: qHTS assay for small molecule antagonists of androgen receptor signaling (AID 588516; active means well fitted curve in the direction sought with a large enough effect in the signal ratio, with a control signal flat, not every such curve was filed as active; the % refers to the signal ratio); conditions: AR-UAS-bla HEK293, beta-lactamase ratio, antagonist mode, 16 h; series mostly up to 76.8 µM
Summary of the method: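 AR-UAS-bla GripTite HEK 293 cells (2000/well) treated with compound titrations plus 10 nM R1881 for 16 h at 37C. Beta-lactamase read by CCF4 FRET (460/530 nm); IC50 from Hill fits, normalized to R1881 and DMSO control wells.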

[17] = molecular target: Peroxisome proliferator-activated receptor delta (Homo sapiens) (UniProt Q03181); assay: qHTS assay for small molecule agonists of peroxisome proliferator-activated receptor delta signaling (AID 588534; calls by dose curve); conditions: HEK293T PPARdelta-UAS-bla, beta-lactamase ratio, 18 h; series mostly up to 76.7 µM
Summary of the method: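 Agonist-mode qHTS; reporter cells, 5 hrs 37 C pre-incubation; compound titration, 18 hrs 37 C; CCF4 dye, 2 hrs RT; fluorescence read. EC50/efficacy via Hill fit.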

Phosphoglycerate kinase, glycosomal (Trypanosoma brucei brucei), sequence (P07378 whole entry, looked up): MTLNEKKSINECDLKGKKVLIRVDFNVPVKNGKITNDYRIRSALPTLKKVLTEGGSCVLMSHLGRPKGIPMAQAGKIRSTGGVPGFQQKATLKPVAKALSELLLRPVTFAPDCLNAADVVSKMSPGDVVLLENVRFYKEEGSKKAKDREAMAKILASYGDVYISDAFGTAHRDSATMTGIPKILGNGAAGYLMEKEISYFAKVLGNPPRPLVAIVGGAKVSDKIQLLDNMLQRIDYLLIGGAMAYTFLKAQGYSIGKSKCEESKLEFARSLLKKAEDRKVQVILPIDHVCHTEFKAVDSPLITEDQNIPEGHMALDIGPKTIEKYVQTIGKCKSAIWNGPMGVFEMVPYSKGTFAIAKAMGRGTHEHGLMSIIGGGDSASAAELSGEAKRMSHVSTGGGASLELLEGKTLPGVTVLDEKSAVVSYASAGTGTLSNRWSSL
Estrogen receptor (Homo sapiens), sequence (P03372 whole entry, looked up): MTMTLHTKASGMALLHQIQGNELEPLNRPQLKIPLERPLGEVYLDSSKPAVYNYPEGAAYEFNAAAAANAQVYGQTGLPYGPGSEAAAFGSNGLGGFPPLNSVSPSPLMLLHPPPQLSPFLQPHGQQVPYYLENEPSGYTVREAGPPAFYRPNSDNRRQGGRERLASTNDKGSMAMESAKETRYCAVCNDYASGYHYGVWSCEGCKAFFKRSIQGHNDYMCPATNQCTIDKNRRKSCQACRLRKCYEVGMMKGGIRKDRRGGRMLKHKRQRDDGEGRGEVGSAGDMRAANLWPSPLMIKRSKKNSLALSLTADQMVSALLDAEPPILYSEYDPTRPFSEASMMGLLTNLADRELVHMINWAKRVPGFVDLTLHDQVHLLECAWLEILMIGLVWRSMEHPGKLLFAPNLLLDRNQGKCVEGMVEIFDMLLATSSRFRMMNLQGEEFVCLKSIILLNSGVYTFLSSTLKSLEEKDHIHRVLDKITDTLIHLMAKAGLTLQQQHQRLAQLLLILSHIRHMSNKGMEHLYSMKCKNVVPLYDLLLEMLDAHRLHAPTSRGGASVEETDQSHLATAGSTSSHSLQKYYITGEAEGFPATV
Thyrotropin-releasing hormone receptor (Homo sapiens), sequence (P34981 whole entry, looked up): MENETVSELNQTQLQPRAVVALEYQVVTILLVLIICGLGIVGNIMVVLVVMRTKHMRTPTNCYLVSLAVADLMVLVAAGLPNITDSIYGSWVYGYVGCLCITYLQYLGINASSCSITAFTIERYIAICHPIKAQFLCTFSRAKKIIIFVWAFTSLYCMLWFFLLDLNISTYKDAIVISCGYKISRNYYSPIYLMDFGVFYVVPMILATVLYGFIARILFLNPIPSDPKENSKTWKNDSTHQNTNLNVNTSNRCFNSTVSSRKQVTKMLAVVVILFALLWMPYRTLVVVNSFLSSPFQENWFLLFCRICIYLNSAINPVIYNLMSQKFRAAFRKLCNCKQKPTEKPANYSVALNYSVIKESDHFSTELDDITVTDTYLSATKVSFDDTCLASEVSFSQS
Peptidyl-prolyl cis-trans isomerase NIMA-interacting 1 (Homo sapiens), sequence (Q13526 whole entry, looked up): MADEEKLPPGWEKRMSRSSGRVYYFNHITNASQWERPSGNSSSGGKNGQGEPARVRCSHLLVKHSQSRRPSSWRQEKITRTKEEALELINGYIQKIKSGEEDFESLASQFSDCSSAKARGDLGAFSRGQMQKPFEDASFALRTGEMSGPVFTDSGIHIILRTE
Ubiquitin carboxyl-terminal hydrolase 1 (Homo sapiens), sequence (O94782 whole entry, looked up): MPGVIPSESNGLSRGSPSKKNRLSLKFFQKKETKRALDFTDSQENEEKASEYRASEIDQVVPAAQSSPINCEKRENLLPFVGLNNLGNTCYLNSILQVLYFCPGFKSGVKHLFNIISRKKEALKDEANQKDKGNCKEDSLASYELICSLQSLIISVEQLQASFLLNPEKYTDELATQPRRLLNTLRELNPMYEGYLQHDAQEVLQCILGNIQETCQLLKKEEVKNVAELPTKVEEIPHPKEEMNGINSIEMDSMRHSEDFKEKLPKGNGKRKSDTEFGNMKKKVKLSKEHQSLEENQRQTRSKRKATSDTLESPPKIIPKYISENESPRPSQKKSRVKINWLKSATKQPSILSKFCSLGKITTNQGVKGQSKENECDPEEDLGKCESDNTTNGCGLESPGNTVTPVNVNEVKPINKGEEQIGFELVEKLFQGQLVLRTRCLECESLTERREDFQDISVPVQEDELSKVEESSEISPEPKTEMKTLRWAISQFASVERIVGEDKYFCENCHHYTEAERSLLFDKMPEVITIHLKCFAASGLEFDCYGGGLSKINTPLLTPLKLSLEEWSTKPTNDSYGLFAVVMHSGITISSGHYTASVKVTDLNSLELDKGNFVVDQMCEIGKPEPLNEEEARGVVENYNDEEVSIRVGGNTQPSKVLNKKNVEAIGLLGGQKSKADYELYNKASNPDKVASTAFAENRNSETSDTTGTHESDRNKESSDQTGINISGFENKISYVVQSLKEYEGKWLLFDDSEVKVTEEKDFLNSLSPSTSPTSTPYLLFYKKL
phosphoglycerate mutase (Leishmania major), sequence (Q4Q090 1-553): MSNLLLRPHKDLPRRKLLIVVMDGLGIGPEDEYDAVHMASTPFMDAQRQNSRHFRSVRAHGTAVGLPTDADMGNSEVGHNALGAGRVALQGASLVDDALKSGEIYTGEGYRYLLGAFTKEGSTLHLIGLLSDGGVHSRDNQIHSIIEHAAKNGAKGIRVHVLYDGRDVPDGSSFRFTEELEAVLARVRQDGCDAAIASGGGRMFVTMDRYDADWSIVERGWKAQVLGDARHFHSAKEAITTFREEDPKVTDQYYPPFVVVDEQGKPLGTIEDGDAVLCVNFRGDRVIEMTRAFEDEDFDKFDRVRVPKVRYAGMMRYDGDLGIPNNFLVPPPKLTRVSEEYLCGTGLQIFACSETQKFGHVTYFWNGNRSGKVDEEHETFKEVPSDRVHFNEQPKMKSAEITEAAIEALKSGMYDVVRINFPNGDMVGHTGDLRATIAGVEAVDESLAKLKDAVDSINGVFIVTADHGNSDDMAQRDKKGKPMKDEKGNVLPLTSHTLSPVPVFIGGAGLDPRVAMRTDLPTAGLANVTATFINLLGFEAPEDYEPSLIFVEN
Bile acid receptor (Homo sapiens), sequence (Q96RI1 whole entry, looked up): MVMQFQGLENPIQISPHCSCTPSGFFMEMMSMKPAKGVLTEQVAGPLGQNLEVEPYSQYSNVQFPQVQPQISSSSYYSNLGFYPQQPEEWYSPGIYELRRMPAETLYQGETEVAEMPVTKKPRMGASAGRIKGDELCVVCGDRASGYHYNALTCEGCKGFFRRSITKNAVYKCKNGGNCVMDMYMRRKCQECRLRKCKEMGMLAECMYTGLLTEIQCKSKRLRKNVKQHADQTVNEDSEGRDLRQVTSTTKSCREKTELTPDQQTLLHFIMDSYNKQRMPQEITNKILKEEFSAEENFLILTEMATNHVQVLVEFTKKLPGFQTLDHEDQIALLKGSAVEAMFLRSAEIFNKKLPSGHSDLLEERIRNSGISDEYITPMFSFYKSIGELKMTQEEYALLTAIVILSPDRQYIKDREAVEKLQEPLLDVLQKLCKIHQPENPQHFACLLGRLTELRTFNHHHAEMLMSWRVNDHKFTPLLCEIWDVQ
Androgen receptor (Homo sapiens), sequence (P10275 whole entry, looked up): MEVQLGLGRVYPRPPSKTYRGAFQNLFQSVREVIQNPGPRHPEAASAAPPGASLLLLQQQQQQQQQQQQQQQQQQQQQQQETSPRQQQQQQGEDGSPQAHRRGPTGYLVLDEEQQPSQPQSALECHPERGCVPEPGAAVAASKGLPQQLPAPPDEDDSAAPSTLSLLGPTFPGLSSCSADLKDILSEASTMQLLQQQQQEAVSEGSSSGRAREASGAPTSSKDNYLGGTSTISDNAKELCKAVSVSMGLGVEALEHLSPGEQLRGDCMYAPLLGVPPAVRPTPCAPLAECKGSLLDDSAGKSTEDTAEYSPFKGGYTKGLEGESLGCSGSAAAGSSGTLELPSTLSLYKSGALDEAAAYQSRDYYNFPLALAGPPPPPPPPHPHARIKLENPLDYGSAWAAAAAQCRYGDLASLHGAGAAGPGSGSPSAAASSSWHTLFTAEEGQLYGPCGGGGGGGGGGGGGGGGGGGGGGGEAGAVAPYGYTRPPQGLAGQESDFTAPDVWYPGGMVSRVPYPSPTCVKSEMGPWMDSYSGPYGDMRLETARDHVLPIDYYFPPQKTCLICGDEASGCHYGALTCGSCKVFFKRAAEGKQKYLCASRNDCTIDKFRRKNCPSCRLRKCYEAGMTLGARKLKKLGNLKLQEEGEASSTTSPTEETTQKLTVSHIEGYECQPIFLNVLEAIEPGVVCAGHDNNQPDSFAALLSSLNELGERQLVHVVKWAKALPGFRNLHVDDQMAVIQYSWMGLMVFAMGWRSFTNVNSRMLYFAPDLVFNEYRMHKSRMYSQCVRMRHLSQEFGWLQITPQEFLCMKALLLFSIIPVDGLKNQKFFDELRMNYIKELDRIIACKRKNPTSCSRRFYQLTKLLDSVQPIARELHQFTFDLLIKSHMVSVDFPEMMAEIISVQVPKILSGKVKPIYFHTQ
DNA dC->dU-editing enzyme APOBEC-3G (Homo sapiens), sequence (Q9HC16 whole entry, looked up): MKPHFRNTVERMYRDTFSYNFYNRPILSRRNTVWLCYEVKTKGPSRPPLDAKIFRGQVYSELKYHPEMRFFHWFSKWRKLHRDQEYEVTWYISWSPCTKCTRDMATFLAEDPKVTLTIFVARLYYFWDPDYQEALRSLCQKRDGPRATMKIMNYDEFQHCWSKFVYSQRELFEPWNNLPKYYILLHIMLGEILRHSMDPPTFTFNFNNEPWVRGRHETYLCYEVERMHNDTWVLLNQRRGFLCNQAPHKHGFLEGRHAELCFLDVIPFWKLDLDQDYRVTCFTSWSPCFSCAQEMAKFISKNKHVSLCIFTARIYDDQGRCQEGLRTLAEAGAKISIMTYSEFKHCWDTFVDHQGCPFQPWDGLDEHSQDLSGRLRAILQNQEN

| Compound | activation [1] | Potency [2] | viability change [2] | outcome [3] | Potency [4] | Potency [5] | Potency [6] | outcome [7] | outcome [8] | Potency [9] | Potency [10] | Potency [11] | activation [12] | outcome [13] | outcome [14] | activation [15] | outcome [16] | outcome [17] |
| --- | --- | --- | --- | --- | --- | --- | --- | --- | --- | --- | --- | --- | --- | --- | --- | --- | --- | --- |
| CCCN1CCC[C@@H]2Cc3nc(N)ncc3C[C@H]21 | 0.562% (inactive) | inactive | 1.56% | inactive | inactive | inactive | inactive | inactive | inactive | inactive | inactive |  |  |  |  |  |  |  |
| CCn1cc(C(=O)O)c(=O)c2ccc(C)nc21 | 1.06% (inactive) |  |  |  | inactive |  |  |  | inactive |  |  | inactive | -0.319% (inactive) and 0.585% (inactive) |  |  |  |  |  |
| Cc1cccc(C)c1NC1=NCCCS1 | 0.688% (inactive) | inactive | -1.16% | inactive | inactive | inactive | inactive | inactive | inactive | inactive | inactive |  |  |  |  |  |  |  |
| NCC(O)c1ccc(O)cc1 (configuration not stated) | 0.812% (inactive) | inactive | 0.943% | inactive | inactive | inactive | inactive | inactive | inactive | inactive | inactive |  |  |  |  |  |  |  |
| COc1ccc(Cc2nccc3cc(OC)c(OC)cc23)cc1OC | -0.312% (inactive) | 7.31 µM (active) | -7.85% |  | inactive |  |  |  | inactive | inactive and 50.1 µM (active) |  |  |  |  |  |  |  |  |
| Nc1ccncc1 | 1.19% (inactive) | inactive | -2.07% | inactive | inactive | inactive | inactive | inactive | inactive | inactive | inactive | inactive |  | inactive | inactive | -4.84% (inactive) | inactive | inactive |
| NCC(CC(=O)O)c1ccc(Cl)cc1 (configuration not stated) | 0.125% (inactive) | 9.2 µM (active) | 12.6% | inactive | inactive | inactive | inactive | inactive | inactive | inactive | inactive |  |  |  |  |  |  |  |
| Cc1ccc(S(=O)(=O)N[C@@H](CCCCN)C(=O)CCl)cc1 | -0.625% (inactive) | inactive | -2.81% |  | inactive | inactive | inactive | inactive | inactive | 50.1 µM (active) and 39.8 µM (active) |  |  |  |  |  |  |  |  |
| CC(=O)[C@H]1CC[C@H]2[C@@H]3CC[C@H]4C[C@](C)(O)CC[C@]4(C)[C@H]3CC[C@]12C |  |  |  | inactive |  | inactive | inactive | inactive | inactive | inactive | inactive |  |  |  |  |  |  |  |
| COc1ccccc1N1CCNCC1 | -7.69% (inactive) | inactive | 10.4% | inactive | inactive | inactive | inactive | inactive | inactive | inactive | inactive |  |  |  |  |  |  |  |
| CC[N+](CC)(CC)CC |  |  |  |  | inactive |  |  |  | inactive | inactive |  |  |  |  |  |  |  |  |
